Experimental data published in PubChem BioAssay (NCI).
Compounds without any hit were thinned out: in the full panel of roughly 79,000, 15% have a hit. Activity calls are given as the source filed them. No stated cut-off is given here; in the data, active means growth inhibition above about 70%; inactive means the rest.

What was measured:
[1] = NCI Yeast Anticancer Drug Screen. Data for the rad52 strain (AID 147);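 further: 0% = growth of vehicle-treated control cultures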; conditions: S. cerevisiae rad52 mutant growth inhibition, hits give high values
How it was run: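 Growth of repair-deficient yeast cells was compared between compound-treated and vehicle-treated cultures to give percent inhibition.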

[2] = NCI Yeast Anticancer Drug Screen. Data for the wt1 strain (AID 149);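 further: 0% = growth of vehicle-treated wt1 cultures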; conditions: S. cerevisiae wt1 strain (SPY 50644) growth inhibition, hits give high values
How it was run: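 Compounds are added to wt1 yeast cultures. Growth is then measured. Inhibition is expressed relative to vehicle-treated controls.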

[3] = NCI Yeast Anticancer Drug Screen. Data for the rad50EPP+ strain (AID 151);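 further: 0% = growth of vehicle-treated control cultures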; conditions: S. cerevisiae rad50 mutant strain, hits give high values
How it was run: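 Measured: growth inhibition of rad50EPP+ yeast. Reference: vehicle-treated controls. Screen uses strains with defined genetic alterations in DNA damage repair or cell cycle control.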

[4] = NCI Yeast Anticancer Drug Screen. Data for the mgt1 strain (AID 153); conditions: S. cerevisiae mgt1 mutant growth inhibition, hits give high values
How it was run: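 Compounds were applied to mgt1 mutant yeast, and growth was then compared against vehicle-treated control cultures to give percent inhibition.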

[5] = NCI Yeast Anticancer Drug Screen. Data for the rad50 strain (AID 155);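 further: 0% = growth of vehicle-only cultures of the same strain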; conditions: S. cerevisiae rad50 strain growth inhibition, hits give high values
How it was run: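 Inhibition values express reduced yeast growth in compound-treated cultures relative to vehicle-treated controls.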

[6] = NCI Yeast Anticancer Drug Screen. Data for the mec2-1 strain (AID 157); conditions: S. cerevisiae mec2-1 strain, hits give high values
How it was run: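 Compounds were applied to mec2-1 yeast cells. Their growth was then compared with that of vehicle-treated cultures to give growth inhibition.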

[7] = NCI Yeast Anticancer Drug Screen. Data for the rad14 strain (AID 159);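 further: 0% = growth of vehicle-treated control cultures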; conditions: S. cerevisiae rad14 strain growth inhibition, hits give high values
How it was run: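 A mutant yeast strain defective in DNA damage repair is treated with compound; inhibition of its growth is scored against untreated, vehicle-exposed cultures.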

[8] = NCI Yeast Anticancer Drug Screen. Data for the sgs1 mgt1 strain (AID 161);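 further: 0% = growth of cultures given vehicle only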; conditions: S. cerevisiae sgs1 mgt1 strain, hits give high values
How it was run: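 Growth of a repair-deficient yeast mutant was monitored after compound treatment and expressed as inhibition relative to vehicle-treated cultures.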

[9] = NCI Yeast Anticancer Drug Screen. Data for the CLN2oe strain (AID 163);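 further: 0% = growth of vehicle-only control cultures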; conditions: S. cerevisiae CLN2oe strain, hits give high values
How it was run: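 Cells of an engineered yeast line with disturbed cell-cycle regulation are treated with compound. Inhibition of growth is then calculated relative to the vehicle-treated reference.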

[10] = NCI Yeast Anticancer Drug Screen. Data for the cln2 rad14 strain (AID 165);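 further: 0% = growth equal to vehicle treated cultures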; conditions: S. cerevisiae cln2 rad14 strain, hits give high values
How it was run: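 Strain: cln2 rad14 yeast, altered in cell cycle control and DNA damage repair. Read-out: growth inhibition vs vehicle.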

[11] = NCI Yeast Anticancer Drug Screen. Data for the bub3 strain (AID 167); conditions: S. cerevisiae bub3 mutant strain, hits give high values
How it was run: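 Steps: expose the mutant yeast strain to compound; grow alongside vehicle-treated cultures; measure growth; express inhibition against the vehicle cultures.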

[12] = NCI Yeast Anticancer Drug Screen. Data for the wt2 strain (AID 169);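 further: 0% = growth of vehicle-treated yeast cultures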; conditions: S. cerevisiae wt2 strain growth inhibition, hits give high values
How it was run: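 Growth of compound-treated yeast is measured and expressed as inhibition relative to vehicle-only controls.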

[13] = NCI Yeast Anticancer Drug Screen. Data for the mlh1 strain (AID 171);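 further: 0% = growth of vehicle-treated control cultures of the same strain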; conditions: S. cerevisiae mlh1 strain growth inhibition, hits give high values
How it was run: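 Test agents were incubated with yeast bearing a defined DNA damage repair or cell cycle control alteration; values are growth inhibition normalised to vehicle-treated cultures.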

[14] = NCI Yeast Anticancer Drug Screen. Data for the sgs1 strain (AID 173);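 further: 0% = growth of vehicle-only control cultures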; conditions: S. cerevisiae sgs1 mutant, hits give high values
How it was run: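 Strain with an altered DNA repair or cell cycle pathway exposed to compound. Growth then measured. Value = inhibition versus vehicle control.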

[15] = NCI Yeast Anticancer Drug Screen. Data for the mlh1 rad18 strain (AID 175); conditions: S. cerevisiae mlh1 rad18 strain growth inhibition, hits give high values
How it was run: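 A repair-deficient yeast strain is exposed to test compound, and growth is scored relative to vehicle-treated controls.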

[16] = NCI Yeast Anticancer Drug Screen. Data for the rad18 strain (AID 177); conditions: S. cerevisiae rad18 mutant growth inhibition, hits give high values
How it was run: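 DNA-repair-defective yeast; compound treatment; growth inhibition scored against vehicle.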

[17] = at 5.0 µM (retest, dose inferred, filed as 0.5)
[18] = at 50.0 µM (retest, dose inferred, filed as 5.0)

Measured: growth inhibition

COc1cc2c(cc1[N+](=O)[O-])C(=O)C(Br)(Br)CCC2
inactive: [1]; at 1.2 µM 39% | [1]; at 3.7 µM 63% | [2]; at 1.2 µM 38% | [2]; at 3.7 µM 50% | [3]; at 1.2 µM 40% | [4]; at 1.2 µM 50% | [5]; at 1.2 µM 42% | [5]; at 3.7 µM 50% | [5]; [17] 8% | [6]; at 1.2 µM 35% | [6]; at 3.7 µM 41% | [6]; [17] 31% | [7]; at 1.2 µM 33% | [7]; at 3.7 µM 44% | [8]; [17] 49% | [9]; at 1.2 µM 21% | [9]; at 3.7 µM 21% | [9]; at 11.0 µM 55% | [10]; [17] 25% | [11]; at 1.2 µM 9% | [11]; at 3.7 µM 36% | [11]; [17] 42% | [12]; at 1.2 µM 6% | [12]; at 3.7 µM 11% | [13]; at 1.2 µM 50% | [14]; at 1.2 µM 38% | [14]; at 3.7 µM 45% | [15]; [17] 18% | [16]; at 1.2 µM 33% | [16]; at 3.7 µM 64%
active: [1]; at 11.0 µM 98% | [1]; at 33.0 µM 99% | [1]; at 100.0 µM 94% | [2]; at 11.0 µM 91% | [2]; at 33.0 µM 99% | [2]; at 100.0 µM 98% | [3]; at 3.7 µM 73% | [3]; at 11.0 µM 99% | [3]; at 33.0 µM 100% | [3]; at 100.0 µM 96% | [4]; at 3.7 µM 73% | [4]; at 11.0 µM 100% | [4]; at 33.0 µM 99% | [4]; at 100.0 µM 97% | [5]; at 11.0 µM 97% | [5]; at 33.0 µM 99% | [5]; [18] 98% | [5]; at 50.0 µM 91.2% | [5]; at 100.0 µM 95% | [6]; at 11.0 µM 99% | [6]; at 33.0 µM 100% | [6]; [18] 100% | [6]; at 50.0 µM 93.5% | [6]; at 100.0 µM 96% | [7]; at 11.0 µM 99% | [7]; at 33.0 µM 100% | [7]; at 100.0 µM 96% | [8]; [18] 100% | [8]; at 50.0 µM 90% | [9]; at 33.0 µM 98% | [9]; at 100.0 µM 93% | [10]; [18] 98% | [10]; at 50.0 µM 90% | [11]; at 11.0 µM 98% | [11]; at 33.0 µM 99% | [11]; [18] 99% | [11]; at 50.0 µM 90% | [11]; at 100.0 µM 92% | [12]; at 11.0 µM 90% | [12]; at 33.0 µM 99% | [12]; at 100.0 µM 95% | [13]; at 3.7 µM 73% | [13]; at 11.0 µM 100% | [13]; at 33.0 µM 99% | [13]; at 100.0 µM 97% | [14]; at 11.0 µM 83% | [14]; at 33.0 µM 99% | [14]; at 100.0 µM 97% | [15]; [18] 99% | [15]; at 50.0 µM 90.8% | [16]; at 11.0 µM 96% | [16]; at 33.0 µM 99% | [16]; at 100.0 µM 95%

Nc1ccc2c(c1)C(=O)c1cccc(N)c1C2=O
active: [1]; at 11.0 µM 89% | [1]; at 33.0 µM 93% | [1]; at 100.0 µM 92% | [3]; at 11.0 µM 92% | [3]; at 33.0 µM 97% | [3]; at 100.0 µM 92% | [4]; at 100.0 µM 81% | [5]; at 11.0 µM 92% | [5]; at 33.0 µM 95% | [5]; [18] 93% | [5]; at 50.0 µM 89.8% | [5]; at 100.0 µM 93% | [6]; at 100.0 µM 82% | [7]; at 100.0 µM 88% | [10]; [18] 77% | [11]; at 33.0 µM 72% | [11]; [18] 89% | [11]; at 100.0 µM 87% | [12]; at 100.0 µM 72% | [13]; at 33.0 µM 74% | [13]; at 100.0 µM 85% | [14]; at 33.0 µM 79% | [14]; at 100.0 µM 85% | [15]; [18] 93% | [15]; at 50.0 µM 72.5% | [16]; at 11.0 µM 91% | [16]; at 33.0 µM 97% | [16]; at 100.0 µM 93%
inactive: [1]; at 1.2 µM 6% | [1]; at 3.7 µM 38% | [2]; at 1.2 µM -1% | [2]; at 3.7 µM 6% | [2]; at 11.0 µM 24% | [2]; at 33.0 µM 49% | [2]; at 100.0 µM 61% | [3]; at 1.2 µM 9% | [3]; at 3.7 µM 50% | [4]; at 1.2 µM -1% | [4]; at 3.7 µM 4% | [4]; at 11.0 µM 21% | [4]; at 33.0 µM 63% | [5]; at 1.2 µM 10% | [5]; at 3.7 µM 45% | [5]; [17] 51% | [6]; at 1.2 µM 4% | [6]; at 3.7 µM 16% | [6]; [17] 17% | [6]; at 11.0 µM 38% | [6]; at 33.0 µM 64% | [6]; [18] 68% | [6]; at 50.0 µM 53.9% | [7]; at 1.2 µM 5% | [7]; at 3.7 µM 11% | [7]; at 11.0 µM 29% | [7]; at 33.0 µM 57% | [8]; [17] -9% | [8]; [18] 66% | [8]; at 50.0 µM 42.9% | [9]; at 1.2 µM -2% | [9]; at 3.7 µM 3% | [9]; at 11.0 µM 19% | [9]; at 33.0 µM 37% | [9]; at 100.0 µM 48% | [10]; [17] 8% | [10]; at 50.0 µM 54.6% | [11]; at 1.2 µM -1% | [11]; at 3.7 µM 2% | [11]; [17] 6% | [11]; at 11.0 µM 25% | [11]; at 50.0 µM 57.1% | [12]; at 1.2 µM -2% | [12]; at 3.7 µM 11% | [12]; at 11.0 µM 19% | [12]; at 33.0 µM 56% | [13]; at 1.2 µM 0% | [13]; at 3.7 µM 7% | [13]; at 11.0 µM 32% | [14]; at 1.2 µM -4% | [14]; at 3.7 µM 3% | [14]; at 11.0 µM 37% | [15]; [17] 18% | [16]; at 1.2 µM 5% | [16]; at 3.7 µM 39%
